Results filed as inconclusive are left out. Activity calls are given as the source filed them. How the source made its calls: active means hit-call score of the fitted dose curve at least 0.9, where 1 is the maximum; inconclusive means response in the unintended direction; inactive means score below 0.9.
Biological target: Agonist Androgen Response Element (ARE), AR (gene 367) (UniProt P10275)
Assay: OT_AR_ARELUC_AG_1440: Odyssey Thera (OT) 24-hour CHO-K1 Luciferase Assay for Agonist Androgen Response Element (ARE) (AID 2283379)
In short: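 Seed CHO-K1 cells; dose compounds for 24 h; add D-luciferin plus ATP in PBS; read luminescence. Signal increase relative to vehicle defines agonist activity, with at least 3 replicate wells per sample.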

Agonist Androgen Response Element (ARE), AR (gene 367), sequence (P10275 whole entry, looked up): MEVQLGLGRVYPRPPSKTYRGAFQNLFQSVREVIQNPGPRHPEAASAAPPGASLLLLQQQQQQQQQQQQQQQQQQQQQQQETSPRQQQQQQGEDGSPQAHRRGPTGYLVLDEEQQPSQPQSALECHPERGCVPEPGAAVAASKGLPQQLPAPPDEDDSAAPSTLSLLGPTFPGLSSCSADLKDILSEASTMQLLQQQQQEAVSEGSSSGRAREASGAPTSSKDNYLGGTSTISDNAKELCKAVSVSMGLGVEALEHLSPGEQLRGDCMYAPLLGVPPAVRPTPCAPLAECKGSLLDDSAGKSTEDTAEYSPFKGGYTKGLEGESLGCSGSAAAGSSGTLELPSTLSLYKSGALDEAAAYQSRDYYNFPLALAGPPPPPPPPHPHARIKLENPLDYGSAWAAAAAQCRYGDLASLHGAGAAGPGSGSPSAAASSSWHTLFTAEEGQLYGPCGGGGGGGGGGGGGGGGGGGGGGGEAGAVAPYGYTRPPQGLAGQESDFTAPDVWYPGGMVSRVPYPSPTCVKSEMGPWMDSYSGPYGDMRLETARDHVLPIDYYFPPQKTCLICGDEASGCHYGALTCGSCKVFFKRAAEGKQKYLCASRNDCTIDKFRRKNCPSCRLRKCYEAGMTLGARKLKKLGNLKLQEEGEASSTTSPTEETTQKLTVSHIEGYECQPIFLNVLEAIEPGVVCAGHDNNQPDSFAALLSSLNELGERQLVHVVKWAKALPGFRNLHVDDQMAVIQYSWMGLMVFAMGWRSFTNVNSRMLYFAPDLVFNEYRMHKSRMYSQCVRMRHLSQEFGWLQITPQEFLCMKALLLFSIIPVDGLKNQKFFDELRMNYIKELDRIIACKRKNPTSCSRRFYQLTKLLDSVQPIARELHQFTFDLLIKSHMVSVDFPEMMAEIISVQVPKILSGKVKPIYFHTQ

With C1N2CN3CN1CN(C2)C3 as the compound, how does the outcome read?
The outcome was “inactive”.

How did the outcome turn out when Cc1ccc(O)cc1 was run?
The outcome was “inactive”.

With CCNc1ccccc1 as the compound, how does the outcome read?
The outcome was “inactive”.

Cc1ccc(N)cc1O was tested. Which outcome did it give?
The outcome was “inactive”.

With O=C(CCCCCCCCc1cccnc1)N1CCC(C=C(c2ccccc2)c2ccccc2)CC1 as the compound, how does the outcome read?
Its outcome is “inactive”.

Biological target: Estrogen receptor beta (Homo sapiens) (UniProt Q92731)
Sequence (Q92731 whole entry, looked up, the tested form may be a part): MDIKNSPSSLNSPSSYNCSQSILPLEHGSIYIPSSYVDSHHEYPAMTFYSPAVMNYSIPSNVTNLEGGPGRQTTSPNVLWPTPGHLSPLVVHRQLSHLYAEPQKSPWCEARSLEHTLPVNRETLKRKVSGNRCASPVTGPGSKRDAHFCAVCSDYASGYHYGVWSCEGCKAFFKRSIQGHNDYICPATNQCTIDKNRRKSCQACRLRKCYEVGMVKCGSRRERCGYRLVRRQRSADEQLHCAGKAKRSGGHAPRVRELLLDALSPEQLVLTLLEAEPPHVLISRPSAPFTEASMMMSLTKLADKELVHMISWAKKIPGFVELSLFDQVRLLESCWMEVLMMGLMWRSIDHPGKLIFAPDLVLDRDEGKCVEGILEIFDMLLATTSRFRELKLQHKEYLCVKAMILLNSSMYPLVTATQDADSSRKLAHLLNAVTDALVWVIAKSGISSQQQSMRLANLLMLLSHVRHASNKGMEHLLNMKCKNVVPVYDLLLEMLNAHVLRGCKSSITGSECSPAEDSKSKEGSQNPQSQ
Assay: OT_ER_ERbERb_1440: Odyssey Thera (OT) 24-hour HEK293T Protein-Complementation Assay for Estrogen Receptor-beta/-beta Homodimer (AID 2283380);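 further: fluorescence gain from ER beta LBD homodimer complementation read by laser scanning cytometry; scored as signal increase over DMSO baseline for both agonists and antagonists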
In short: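 HEK293T cells stably expressing human ER-beta LBD (aa 310-547) PCA homodimer pair, dosed 24 h; formaldehyde-fixed, Draq5-stained. Readout: increase in nuclear (agonist) or nuclear plus cytoplasmic (antagonist) fluorescence intensity versus DMSO, gain-of-signal fitting.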

With CCOCCO as the compound, how does the outcome read?
The outcome was “inactive”.

With CCCCCCCCCCCCCCCO as the compound, how does the outcome read?
Its outcome is “inactive”.

CC(=O)OC[C@H]1O[C@@](COC(C)=O)(O[C@H]2O[C@H](COC(C)=O)[C@@H](OC(C)=O)[C@H](OC(C)=O)[C@H]2OC(C)=O)[C@@H](OC(C)=O)[C@@H]1OC(C)=O was tested. Which outcome did it give?
Its outcome is “inactive”.

For Cc1ccc(N)cc1O, which outcome is on record?
Its outcome is “inactive”.

Which outcome does the source give for CC(C)CCCCCCOC(=O)c1ccc(C(=O)OCCCCCCC(C)C)c(C(=O)OCCCCCCC(C)C)c1 here?
The outcome was “inactive”.

How did the outcome turn out when NC(=O)NO was run?
Its outcome is “inactive”.

CCCCCCCCO was tested. Which outcome did it give?
Its outcome is “inactive”.

With O=C(CCCCCCCCc1cccnc1)N1CCC(C=C(c2ccccc2)c2ccccc2)CC1 as the compound, how does the AC50 read?
The AC50 was 11.9 µM (active).

Source: PubChem BioAssay (EPA / NIEHS)
